Assay outcomes as filed in PubChem BioAssay.
NOMO-1 viab: NOMO-1 AML cell viability reduction, primary screen, STK33 inhibitor project, CellTiter-Glo luminescence; NOMO-1 AML viability, 72 h; inhibition, % (no concentration beside the values); 37,000 compounds, 7.5% hits; AID 2330, 2010; in the data active = inhibition above about 80%; inconclusive = no clear call, values can overlap the other calls
STK33 kin inh: STK33 kinase inhibitors, primary screen, biochemical, luminescence, ADP-Glo, MBP substrate | inhibition, % at 12.5 µM | Serine/threonine-protein kinase 33 (Homo sapiens), Q9BYT3 | 27,000 compounds, 0.44% hits; in the data active = inhibition above about 20%; inconclusive = no clear call, values can overlap the other calls
Target sequence (Q9BYT3 whole entry, looked up): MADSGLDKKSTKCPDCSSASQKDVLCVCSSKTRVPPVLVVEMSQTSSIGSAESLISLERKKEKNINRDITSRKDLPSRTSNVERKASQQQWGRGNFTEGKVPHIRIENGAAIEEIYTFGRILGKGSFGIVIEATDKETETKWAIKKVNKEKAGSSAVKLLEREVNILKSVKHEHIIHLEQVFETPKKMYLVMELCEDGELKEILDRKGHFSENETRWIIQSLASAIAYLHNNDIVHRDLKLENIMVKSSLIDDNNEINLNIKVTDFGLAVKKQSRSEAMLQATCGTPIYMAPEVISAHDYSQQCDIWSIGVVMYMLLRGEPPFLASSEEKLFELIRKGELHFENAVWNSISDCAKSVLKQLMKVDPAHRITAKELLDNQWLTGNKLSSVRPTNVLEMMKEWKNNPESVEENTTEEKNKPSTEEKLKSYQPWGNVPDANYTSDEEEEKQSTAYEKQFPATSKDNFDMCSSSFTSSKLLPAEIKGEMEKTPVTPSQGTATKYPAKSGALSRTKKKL
PD-1 reversal: activators reversing PD-1 mediated T-cell inhibition, primary screen, luminescence, primary human CD4 T cells, PD-L1 beads; activation, % (test concentration not listed); AID 2316, 2010; CellTiter-Glo 96 h; 29,000 tested, under 10 active; call rule not given here;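 note: 0% = median vehicle wells and 100% = positive control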
An asterisk follows results filed as active; ? = inconclusive; . = no result given. The sample as a whole holds a higher share of hits than the screen did.

SMILES	NOMO-1 viab	STK33 kin inh	PD-1 reversal
CC1CCc2c(sc(NC(=O)c3cc(-c4cccnc4)nc4ccc(Cl)cc34)c2C(N)=O)C1 (stereo not drawn)	29.5	-0.7	.
C[C@@H]1CN([C@H](C)CO)C(=O)c2cc(NS(=O)(=O)c3ccc(Cl)cc3)ccc2O[C@H]1CN(C)Cc1ccc(C(=O)Nc2ccccc2N)cc1	43.9	.	-0.8
N=c1oc2ccc3ccccc3c2cc1C(=O)Nc1ccccc1	114.6*	.	-0.3
COc1ccc(C(=O)C(C)Oc2cccc(NC(=O)c3cccc([N+](=O)[O-])c3)c2)cc1 (stereo not drawn)	-8.8	0.3	.
CC(C)S(=O)(=O)c1csc(NC(=O)Nc2cc(C(F)(F)F)cc(C(F)(F)F)c2)c1Cl	112.7*	0.5	-16.7
CSc1sc(C(=O)NN)cc1-c1nc(C)cs1	28.3	.	0.0
COc1cccc(C2C(C(=O)c3ccco3)C(=O)C(=O)N2CCN(C)C)c1OC (stereo not drawn)	-6.7	0.1	.
C[C@H](CO)N1C[C@H](C)[C@H](CN(C)Cc2ccc(C(=O)Nc3ccccc3N)cc2)Oc2c(NC(=O)c3ccncc3)cccc2C1=O	51.3	.	-2.8
C[C@H](CO)N1C[C@H](C)[C@H](CN(C)Cc2ccc(Cl)c(Cl)c2)Oc2c(NC(=O)Nc3ccc(F)cc3)cccc2C1=O	98.9*	.	-3.1
C[C@H](CO)N1C[C@H](C)[C@@H](CN(C)Cc2ccccc2)Oc2c(NC(=O)Nc3ccccc3)cccc2C1=O	103.3*	.	-2.1
C[C@H]1CN([C@@H](C)CO)C(=O)c2cccc(NC(=O)Nc3ccc(C(F)(F)F)cc3)c2O[C@H]1CN(C)Cc1ccc(C(=O)O)cc1	6.8	.	1.8
CCCn1c2ccccc2c2nnc(Sc3ccc4nsnc4c3[N+](=O)[O-])nc21	104.6*	10.1	.
O=C(COc1cccc(C(F)(F)F)c1)NCc1cccnc1	12.6	-0.7	1.6
CCCc1c(C(=O)O)c(O)cc2c1C(=O)c1c(O)cccc1C2=O	57.4	-1.7	1.6
O=C1c2cccc3cccc(c23)C(=O)N1CCCSc1nnc(-c2ccncc2)n1-c1ccccc1	30.1	6.0	-2.0
COc1ccccc1NC(=O)c1sc2ncn(CC(=O)Nc3ccccc3C)c(=O)c2c1C	-7.9	1.6	.
C/C=C(\CO)C(=O)O[C@H]1[C@H](O)[C@@H](C(=O)OC)O[C@@H]2C[C@H]3OC(n4cnc5c(N)ncnc54)[C@H](OC)[C@H]3O[C@]21O (stereo partly drawn)	12.1	-4.6	2.8
COCC1OC(OC(C)(C)C2CCC3(C)C(O2)C(O)CC2(C)/C(=C4\CCC(O)C(C)(CCC(O)C(C)(C)O)C4)CCC23)C(NC(C)=O)C(O)C1O (stereo not drawn)	27.0	-5.6	-1.5
COc1ccc(S(=O)(=O)Nc2ccc3c(c2)CC(=O)N([C@H](C)CO)C[C@@H](C)[C@H](CN(C)Cc2ccccc2)O3)cc1	-10.2	0.8	1.6
C[C@H](CO)N1C[C@H](C)[C@H](CN(C)C(=O)Nc2ccc(C(F)(F)F)cc2)Oc2c(NC(=O)C3CCCCC3)cccc2C1=O	94.9*	.	-4.0
COc1ccc(OC)c(NC(=O)c2ccc(Cl)c(S(=O)(=O)Nc3ccc(C)cc3)c2)c1	93.0*	-0.9	-1.6
C[C@H](CO)N1C[C@H](C)[C@H](CN(C)Cc2ccc(-c3ccccc3)cc2)Oc2ccc(NC(=O)Nc3cccc4ccccc34)cc2C1=O	119.7*	.	-4.3
O=C(Oc1ccccc1)Oc1ccc2oc(=O)sc2c1	45.7	.	-2.2
Cc1noc(C)c1NC(=O)Nc1ccc2c(c1)CC(=O)N([C@H](C)CO)C[C@H](C)[C@H](CN(C)Cc1ccc(C(=O)Nc3ccccc3N)cc1)O2	136.7*	.	0.6
CCC(C)C(O)(CC(=O)OCc1ccc(O[C@@H]2O[C@H](CO)[C@@H](O)[C@H](O)[C@H]2O)cc1)C(=O)OCc1ccc(O[C@@H]2O[C@H](CO)[C@@H](O)[C@H](O)[C@H]2O)cc1 (stereo partly drawn)	20.0	-5.6	-0.1
SMILES	NOMO-1 viab	STK33 kin inh	PD-1 reversal
COc1c2c(cc3oc(CO[C@@H]4O[C@H](CO)[C@@H](O)[C@H](O)[C@H]4O)cc(=O)c13)OC(C(C)(C)O)C2 (stereo partly drawn)	2.0	1.6	1.6
C[C@@H]1CN([C@H](C)CO)C(=O)c2cc(NC(=O)Cc3ccccc3)ccc2O[C@H]1CN(C)Cc1ccc(-c2ccccc2)cc1	117.0*	1.5	-9.8
N#C/C(=C\Nc1ccc(F)c(Cl)c1)S(=O)(=O)Cc1ccco1	27.8	-2.8	0.3
Cn1c(=O)c2c(ncn2CC(=O)Nc2ccc(Br)cc2F)n(C)c1=O	7.5	-0.9	-0.2
N#C/C(=C\c1ccc(O)c(O)c1)C(=O)c1ccc(O)c(O)c1	45.6	30.6*	1.3
CC(C)OC(=O)n1c(=S)oc2ccccc21	9.9	.	1.6
Cn1nnnc1SCC(=O)Nc1cccc(C(=O)O)c1	-14.8	-1.2	-0.3
C[C@H]1CN([C@@H](C)CO)C(=O)Cc2cc(NS(=O)(=O)c3ccc(Cl)cc3)ccc2O[C@@H]1CN(C)Cc1ccc(Cl)c(Cl)c1	84.1*	9.9	-1.5
C[C@H](CO)N1C[C@H](C)[C@H](CN(C)Cc2ccncc2)Oc2ccc(NC(=O)Nc3cccc4ccccc34)cc2C1=O	98.0*	-1.0	3.8
Cc1oc2c(c1C(=O)NCc1ccccc1)C(=O)c1ccccc1C2=O	139.9*	.	-2.5
C[C@@H]1CN([C@@H](C)CO)C(=O)c2cccc(NC(=O)Nc3ccccc3)c2O[C@@H]1CN(C)Cc1ccccc1	17.3	.	-0.2
O=C1c2ccccc2C(=O)N1CC1CCN(Cc2ccc(OCCO)cc2)CC1	.	0.6	.
C[C@@H]1CN([C@H](C)CO)C(=O)Cc2cc(N(C)C)ccc2O[C@@H]1CN(C)Cc1ccc(Cl)c(Cl)c1	98.6*	-3.8	-1.8
COc1ccc(/C=C/c2cc(O)cc(O[C@@H]3O[C@H](CO)[C@@H](O)[C@H](O)[C@H]3O)c2)cc1O	40.5	1.3	6.0
COc1cccc(C(=O)NC(c2ccccc2OC)c2c(O)ccc3ccccc23)c1 (stereo not drawn)	2.0	-2.0	0.7
C[C@H](CO)N1C[C@H](C)[C@@H](CN(C)Cc2ccc(Cl)c(Cl)c2)Oc2ccc(NC(=O)Nc3ccc4c(c3)OCO4)cc2C1=O	100.6*	.	1.1
C[C@@H]1CN([C@H](C)CO)C(=O)Cc2cc(NC(=O)Nc3ccc(C(F)(F)F)cc3)ccc2O[C@H]1CN(C)Cc1ccc(Cl)c(Cl)c1	31.1	-2.5	1.1
COc1ccc(S(=O)(=O)N[C@H]2CCN(Cc3cccc(OCCO)c3)C2)cc1	.	-0.3	.
O=S(=O)(Cc1ccc(Cl)cc1)CC(O)COc1ccc(F)cc1 (stereo not drawn)	26.0	.	0.6
C[C@@H]1CN([C@@H](C)CO)C(=O)c2cccc(NC(=O)CCCCCC(=O)Nc3ccccc3N)c2O[C@H]1CN(C)Cc1ccccc1	122.2*	.	-1.6
C[C@H]1CN([C@@H](C)CO)C(=O)c2cc(NC(=O)Nc3ccc(C(F)(F)F)cc3)ccc2O[C@@H]1CN(C)C(=O)Nc1ccc(C(F)(F)F)cc1	122.1*	.	-2.9
O=S(=O)(NCC1CCN(Cc2ccc(OCCO)cc2)CC1)c1ccccc1	.	-1.8	.
O=C(CS(=O)c1ccc(C(F)(F)F)cc1[N+](=O)[O-])Oc1ccc(C2CCCCC2)cc1 (stereo not drawn)	120.7*	-6.4	-15.9
Cc1ccc(N(C(C)C(=O)Nc2cc(C)cc(C)c2)S(C)(=O)=O)cc1 (stereo not drawn)	1.1	0.8	-1.2
CCOC(=O)c1ccc(NC(=O)CSc2nc3sc4c(c3c(=O)[nH]2)CCC4)cc1	22.6	5.6	-1.1
